Source: PubChem BioAssay
This is a sample that favours compounds with a hit; in the whole collection about 19% have one here.
IL-1B inflam inh – blocks inflammasome-driven IL-1 beta release | 4.7% of 360,000 active | activity change, % at 57.5 µM | AID 743279 | THP-1 LPS/ATP IL-1B secretion, AlphaLISA, 16 h; active compounds read low; in the data active = activity change below about -50%; inconclusive = mostly about -30% to -49%
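Secreted IL-1B measured by AlphaLISA bead assay after 16 h compound exposure of THP-1 cells; compounds (final up to 57.5 uM) added 1 h before LPS (250 ng/mL) and ATP (1.25 mM) stimulation; lower signal means less secretion.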
DT40 TDP1 CPT – DT40-hTDP1 cell growth loss with CPT; AID 686979; chicken DT40 Tdp1-/-;hTDP1 cells + 20 nM CPT, ATP luminescence, 48 h; Potency, µM (titrated, usually from 46.2 µM), actives largely listed as inhibitors; 12% of 420,000 active; note: nearly all actives have a fitted effect of over 55% in size
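Chicken DT40 Tdp1-/- cells complemented with human TDP1, 400 cells/well, exposed to compounds plus 20 nM camptothecin for at least 48 h at 37 C; viability read as ATP content by CellTiter-Glo luminescence.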
ELG1 repair inh – inhibitors of ELG1-dependent DNA repair in HEK293T cells | HEK293T ELG1-luciferase reporter, luminescence, 16 h; DNA damage induced by 5-fluorouridine | Potency, µM (top dose mostly 46.1 µM), hits mostly inhibitors | 2.3% of 330,000 active; note: nearly all actives have a fitted effect of over 55% in size
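DMSO vehicle served as the neutral condition. Each well held 2,000 cells given 5-fluorouridine plus compound; after 16 hr at 37 °C/5% CO2, ONE-Glo was added and luciferase measured 30 min later.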
TDP1 inh – inhibitors of human tyrosyl-DNA phosphodiesterase TDP1 | recombinant TDP1, AlphaScreen DNA substrate cleavage | Potency, µM (highest dose often 130 µM), usual class: inhibitors | 0.28% of 350,000 active; note: nearly all actives have a fitted effect of over 40% in size
Target sequence (Q9NUW8 whole entry, looked up): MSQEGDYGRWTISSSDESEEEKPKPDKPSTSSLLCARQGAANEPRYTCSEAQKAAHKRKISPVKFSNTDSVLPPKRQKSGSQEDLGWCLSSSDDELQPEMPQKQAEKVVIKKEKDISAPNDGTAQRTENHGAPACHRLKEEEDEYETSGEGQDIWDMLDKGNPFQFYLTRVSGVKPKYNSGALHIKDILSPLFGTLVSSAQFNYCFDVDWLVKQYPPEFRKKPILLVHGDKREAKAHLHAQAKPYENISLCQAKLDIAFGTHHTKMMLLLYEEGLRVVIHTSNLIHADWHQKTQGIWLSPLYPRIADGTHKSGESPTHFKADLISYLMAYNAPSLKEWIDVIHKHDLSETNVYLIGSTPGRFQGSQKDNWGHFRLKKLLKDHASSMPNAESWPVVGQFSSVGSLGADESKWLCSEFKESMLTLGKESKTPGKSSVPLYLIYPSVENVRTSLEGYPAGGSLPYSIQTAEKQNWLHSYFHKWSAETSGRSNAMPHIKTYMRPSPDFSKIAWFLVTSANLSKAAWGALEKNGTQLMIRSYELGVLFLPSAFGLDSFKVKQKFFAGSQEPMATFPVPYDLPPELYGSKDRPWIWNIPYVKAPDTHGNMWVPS
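Recombinant E. coli-expressed Tdp1 (1 nM) preincubated with compound 15 min at RT, then 5'-biotin/3'-phosphotyrosine-FITC DNA substrate (15 nM) added for 5 min. AlphaScreen beads (10 ug/ml) added, 10 min RT; tyrosine-FITC cleavage read as signal loss.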
DT40 TDP1 no CPT – qHTS for Inhibitors of human tyrosyl-DNA phosphodiesterase 1 (TDP1): qHTS in cells in absence of CPT; DT40 Tdp1-/- hTDP1 cells, no CPT, ATP luminescence, 48 h; Potency, µM (doses to about 46.2 µM), hits mostly inhibitors; 15% of 420,000 active; note: nearly all actives have a fitted effect of over 55% in size
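Chicken DT40 Tdp1-/- cells complemented with human TDP1, screened without camptothecin (DMSO vehicle only), 400 cells/well. Compounds pin-transferred, cells incubated at 37 °C for at least 48 hr. Growth read as ATP-dependent luminescence (CellTiter-Glo, 30 min at RT).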
Giardia kill – kills Giardia lamblia. Giardia lamblia trophozoite viability. activity change, % at 7.66 µM, hits read low. 0.15% of 340,000 active. AID 540267; in the data active = activity change below about -80%; inconclusive = between about -30% and that limit;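 note: parasites exposed to compound for two days anaerobically before the ATP read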
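Giardia trophozoites, 100 cells per well, were exposed to compounds for 48 hrs at 37 deg C under anaerobic conditions; viability was then read as ATP content by bioluminescence after 15-30 min at room temperature.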
Hits are given with their value; . = inactive; ? = inconclusive; / = no result shown; [ ] = another dose, or the depositor's remark. Unless noted, calls come from the whole dose curve; as a rule, active = well fitted curve in the direction sought with a large enough effect; inconclusive = small, poorly fitted or top-dose-only effect, or another doubt; inactive = no such curve, though single readings can be large; an effect the other way counts as inactive or inconclusive.

SMILES	IL-1B inflam inh	DT40 TDP1 CPT	ELG1 repair inh	TDP1 inh	DT40 TDP1 no CPT	Giardia kill
CC1=C(C)/C(=N\OS(=O)(=O)c2ccc(C)cc2)C=CC1=O	-103	0.58µM	?	.	0.65µM	.
Nn1c(SCC(=O)Nc2ccc3c(c2)OCCO3)nncc1=O	?	.	.	.	.	.
O=C(Nc1nc2ccc(S(=O)(=O)N3CCCCC3)cc2s1)C1CCCO1 (stereo unspecified)	.	?	.	.	?	.
OC(c1cccc(OCc2ccccc2)c1)c1nnc(-c2ccccc2)o1 (stereo unspecified)	?	18µM	.	.	18µM	.
Cc1cc(OCC(=O)Nc2ccncc2)ccc1Br	.	?	?	.	23µM	.
Cc1cc(NC(=O)CSc2nnc(-c3c[nH]c4ccccc34)n2C)no1	.	.	.	/	.	.
O=C(NNC(=O)C1CC(=O)N(Cc2ccccc2)C1)c1ccc(Br)cc1 (stereo unspecified)	.	.	.	.	.	.
Cc1ccc(-c2noc(CN(C(=O)c3ccc4c(c3)OCO4)C(C)C)n2)cc1	?	?	.	.	?	.
O=C(NCc1ccc(F)cc1)c1cccc2c1C(=O)c1ccc(Cl)cc1S2(=O)=O	/	/	.	.	/	/
Cc1cccc(N2CCN(C(=O)c3noc4c3CCCCC4)CC2)c1C	/	?	/	.	.	/
COC(=O)[C@@]1(Cc2ccc(OC)cc2)[C@H]2c3cc(C(=O)N(C)C)n(Cc4ccc(S(C)(=O)=O)cc4)c3C[C@H]2CN1C(=O)c1ccccc1	/	/	/	.	/	/
COc1ccc(C(=O)Nc2ccc(C)cc2C(=O)c2ccccc2)cc1	-73	.	?	.	.	.
O=C(NC1CCCCCC1)c1ccc2nc3cc(Cl)ccc3c(=O)n2c1	.	?	.	.	?	.
Oc1ccc(C[C@H]2CN([C@@H](Cc3ccc(O)cc3)CN3CCC[C@@H]3CN3C(=S)NC[C@@H]3Cc3ccccc3)C(=S)N2CC2CCCCCC2)cc1	-51.2	16.4µM	/	/	23.1µM	/
COc1ccccc1NC(=O)N1CCCC(C(=O)Nc2cccc(C)c2C)C1 (stereo unspecified)	.	.	.	.	.	.
CCC(CC)C(=O)N(C)c1c(C)nc2c(OCc3cc(Cl)cc(Cl)c3)cccn12	.	?	/	/	?	/
CCC1CCc2c(sc3nc(SCC(=O)NCc4ccco4)n(-c4ccccc4)c(=O)c23)C1 (stereo unspecified)	.	29µM	?	.	?	.
O=C(O)c1ccc(NC(=O)c2cn(-c3ccccc3)nc2-c2ccc(F)cc2)cc1	.	?	?	.	?	.
COc1ccc(S(=O)(=O)N2CCCCCC2)cc1NC(=O)CCNC(=O)c1ccccc1Cl	.	.	/	/	.	/
O=C(NCc1cccc(Cl)c1)c1ccc(-c2ccc(F)c(F)c2)c2ccoc12	.	?	/	/	?	/
O=C(Cn1nc2ccccc2n1)N/N=C/c1cc([N+](=O)[O-])ccc1O	.	?	6.51µM	.	?	.
Cc1cc(NO)c(C(C)C)cc1N=O	-85	8.2µM	.	.	10µM	.
CCCc1[nH]n(-c2nc3ccccc3s2)c(=O)c1C=NCCCOC	?	.	?	/	.	.
CCOC(=O)C(Oc1ccc2c(-c3ccc(OC)cc3)cc(=O)oc2c1C)c1ccccc1 (stereo unspecified)	.	16.4µM	.	.	?	.
CCOC(=O)C(=Cc1ccc(N(C)C)cc1)C(=O)c1ccccc1	-75	16µM	/	/	?	/
SMILES	IL-1B inflam inh	DT40 TDP1 CPT	ELG1 repair inh	TDP1 inh	DT40 TDP1 no CPT	Giardia kill
CCC(O)CNC(=O)NC(=C(Cl)Cl)c1ccc(C)c(F)c1 (stereo unspecified)	-73	?	?	.	10µM	.
NC(=O)CCC(NC(=O)c1ccc(Cl)cc1)C(=O)O (stereo unspecified)	.	.	.	.	.	.
COc1ccc(CCNC(=O)c2ccc3c(c2)c(C)c(C)n3Cc2ccccc2)c(OC)c1OC	/	23µM	/	.	?	/
CCc1cc2c(cc3c(=O)n(CC(=O)NCCc4ccc(OC)cc4OC)nc(CC)n32)s1	/	.	/	.	.	/
C[C@@H]1ON(C)[C@H]2C[C@H]3c4[nH]c5ccccc5c4CCN3C(=O)[C@@H]12	.	.	/	/	.	/
CC(C)(C)c1csc(NC(=O)c2c(F)c(F)c(F)c(F)c2F)n1	-55	?	.	.	?	.
Cc1c(C(=O)NCCCc2ccncc2)cnn1-c1nccc(-c2ccccc2F)n1	/	.[9.04 µM]	/	/	18µM	/
COCCNC(=O)CNC(=S)N(CCCN1CCOCC1)Cc1cccs1	.	.	.	.	.	.
CCCCCCCCCCCCCCCCSCC(COC)COP(=O)([O-])OCC[N+](C)(C)C (stereo unspecified)	/	.	/	.	.	/
O=C(O)C1CCCCN1C(=O)c1cc2c(s1)CCCCC2 (stereo unspecified)	.	.	.	.	.	.
COc1ccc([C@H]2C[C@H](O)[C@@H](n3cc(-c4ccc(F)cc4)nn3)CN2Cc2cccs2)cc1	-61	5.2µM	/	/	5.2µM	/
COc1cccc(Nc2cc(C)c3ccccc3n2)c1	-55	.	?	/	?	.
Cc1nc2nc(NC(=O)c3cccc(Cl)c3)[nH]n2c(=O)c1Cc1ccccc1	/	?	/	.	?	/
O=S(=O)(c1cccc2c(S(=O)(=O)N3CCCC3)cccc12)N1CCCC1	.	?	?	.	16µM	.
COc1c(S(=O)(=O)N2CCCCC2)ccc2c(S(=O)(=O)N3CCCCC3)cccc12	.	16µM	/	/	23µM	.
C[C@H]1C=C(C(=O)NCc2nc3ccccc3[nH]2)O[C@@H](OCCCCO)C1	.	.	/	/	.	.
N#Cc1c(Nc2ccccc2)sc(C(=O)c2ccccc2)c1N	.	.	.	.	?	.
CC(C)(C)C(=O)Nc1ccc2nc(SCc3ccccc3)sc2c1	/	?	/	.	20.6µM	/
CCc1cc(OCCCCNCc2ccccc2)ccc1Cl	-102	21µM	.	.	18µM	.
O=C(Nc1cccc(-c2cn3ccccc3n2)c1)c1cc2ccccc2oc1=O	-80.3	2.06µM	?	.	3.66µM	.
CCC1(C)CC(CCNS(=O)(=O)c2ccc(C)cc2)(c2ccc(C)cc2)CCO1 (stereo unspecified)	.	18µM	.	.	29µM	.
Cc1ccccc1CNC(=O)C1CCCN(c2nnc(C)c3c(C)n(-c4ccccc4)nc23)C1 (stereo unspecified)	?	23.1µM	?	79.4µM	18.4µM	.
CCCCN(CCCC)c1nc(-c2ccncc2)nc2ccccc12	.	?	?	.	23µM	.
Cc1nn(-c2ccccc2)c(Cl)c1/C=N/O	.	.	.	.	.	.
CCOC(=O)C1(CCc2ccccc2)CCN(Cc2ccccn2)CC1	.	.	.	.	?	.
CCN(CC)Cc1c(NC(=O)c2ccc(OC)cc2)sc2c1CCCC2	/	18.4µM	/	.[12.3 µM]	?	/
COc1ccccc1NC(=O)C1=C(C)Nc2nc3ccccc3n2C1c1cccc(OC)c1OC (stereo unspecified)	/	16µM	/	.	?	/
